From PubChem BioAssay
HCMV antiviral – qHTS Assay for inhibitors of the human cytomegalovirus (HCMV) | HFF cells, HCMV-luciferase reporter, 72 h; hits give low values | activity change, negative = inhibition, % at 57.5 µM | hit rate 4.5% among 410,000 | AID 1259415, 2018; in the data active = activity change below about -60%; inconclusive = no clear call, values can overlap the other calls; inactive = above about -39%
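Cell-based, HFFs, 1000 cells/well, 16 h 37C; cpds in DMSO + HCMV-luc, MOI 1 PFU/cell; 72 h 37C; OneGlo luminescence after 5 min RT; norm. to buffer vs Salinomycin 10uM.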
FMDV inh – High Throughput Screening for Foot and Mouth Disease Virus Antivirals; Potency, µM (top dose mostly 57.9 µM), for the others: top-dose activity change, negative = inhibition, most hits filed as inhibitors; AID 1159524, 2015; hit rate 1.2% among 410,000; FMDV antiviral cell-based qHTS; calls by dose curve; tested in HEK293T cells; also: read-out not given here; potency is read from the fitted curve at half-maximal effect; nearly all actives have a fitted effect of over 45% in size
HCV inh – qHTS Assay for Inhibitors of Hepatitis C Virus (HCV); Potency, µM (titrated, usually from 41.8 µM), without a hit: top-dose activity change, negative = inhibition, hits mostly inhibitors; hit rate 3.4% among 340,000; Huh7.5.1 HCVcc-Cre infection, luciferase reporter, 44 h; also: potency is read from the fitted curve at half-maximal effect
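Antiviral activity was scored by luciferase reporter output from cells infected with HCVcc-Cre (~0.5 moi) in presence of compound, 44 h infection period, cells seeded 1,000/well 4 h prior.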
AmpC inh detg – qHTS Inhibitors of AmpC Beta-Lactamase (assay with detergent) | P00811 | AmpC hydrolysis of nitrocefin, absorbance 480 nm, 0.01% Triton | Potency, µM (titrated, usually from 114 µM), inactives show at the top dose activity change, negative = inhibition, usual class: inhibitors | hit rate 0.041% among 370,000 | AID 485294, 2010;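 also: potency is read from the fitted curve at half-maximal effect; 0% = no-compound wells and -100% = no-enzyme wells; nearly all actives have a fitted effect of over 25% in size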
Target sequence (P00811 whole entry, looked up): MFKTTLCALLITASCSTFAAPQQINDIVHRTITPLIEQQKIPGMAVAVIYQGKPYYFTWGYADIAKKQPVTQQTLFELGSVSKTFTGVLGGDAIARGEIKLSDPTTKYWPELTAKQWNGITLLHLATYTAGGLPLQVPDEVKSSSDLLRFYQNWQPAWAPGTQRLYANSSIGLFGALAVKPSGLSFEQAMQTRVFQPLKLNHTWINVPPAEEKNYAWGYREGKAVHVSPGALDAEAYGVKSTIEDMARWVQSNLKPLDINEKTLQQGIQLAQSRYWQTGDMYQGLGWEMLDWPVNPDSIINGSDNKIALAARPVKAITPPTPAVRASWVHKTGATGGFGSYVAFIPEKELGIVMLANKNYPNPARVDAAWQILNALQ
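20 mM phosphate pH 7.0 + 0.01% (detergent screen) or 0.0001% Triton X-100; 5.3 nM AmpC reagent; cpd preinc 15 min RT; nitrocefin (800 uM stock) to start; A480 q20 s × 4 min; Activity was normalised to no-enzyme and no-compound control wells.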
AmpC inh no detg – qHTS Inhibitors of AmpC Beta-Lactamase (assay without detergent); Potency, µM (series often up to 57.1 µM), for inactives: top-dose activity change, negative = inhibition, usual class: inhibitors; P00811; hit rate 0.52% among 330,000; AmpC nitrocefin hydrolysis, absorbance 480 nm, 0.0001% Triton;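 also: potency is read from the fitted curve at half-maximal effect; plate controls were no compound for no effect and no enzyme for full effect; nearly all actives have a fitted effect of over 20% in size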
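AmpC (5.3 nM in the dispensed reagent) in 20 mM phosphate pH 7.0 with 0.01% (detergent screen) or 0.0001% Triton X-100 was preincubated with compounds for 15 min at room temperature. Nitrocefin was then added from an 800 uM solution, and hydrolysis was followed at 480 nm.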
Starred values were filed as active, the others as inactive; ? = inconclusive; . = no result shown. An excerpt weighted towards active compounds, which were near 7.3% of everything screened. Unless noted, calls follow the shape of the dose curve; as a rule, active = well fitted curve in the direction sought with a large enough effect; inconclusive = small, poorly fitted or top-dose-only effect, or another doubt; inactive = no such curve, though single readings can be large; an effect the other way counts as inactive or inconclusive. Unless noted, % is scaled to controls: 0 for no effect and ±100 for the full control effect.

SMILES	HCMV antiviral	FMDV inh	HCV inh	AmpC inh detg	AmpC inh no detg
C=C1C(=O)OC2C=C(CO)C3OC3C3OC3(C)CC(OC(=O)/C(=C/C)COC(C)=O)C12 (stereo unspecified)	-100.4*	7.94µM*	?	.	.
COc1ccc(Cl)cc1C(=O)Nc1ccc2c(c1)OCO2	259.5	15.0%	11.2µM*	0.2%	-24.1%
O=C(N/N=C\c1c[nH]c2ccccc12)c1ccc(O)cc1	89.5	1.1%	-10.4%	0.3%	-20.3%
CCOC(=O)c1c(NC(=O)C(c2ccccc2)c2ccccc2)sc2c1C1CCN2CC1	-64.8*	-18.2%	?	0.7%	-5.6%
NS(=O)(=O)c1ccc(NC(=S)NCCc2ccccc2)cc1	-31.9	21.5%	23.7%	1.4%	-21.8%
C=C1[C@@H](CCO)N(S(=O)C(C)(C)C)C[C@@H]1C (stereo partly specified)	-12.8	.	.	.	.
CC(=O)N1CCc2cc(NC(=O)C3(C)CCN3Cc3ccccc3OC(F)F)ccc21 (stereo unspecified)	-61.0*	?	.	.	.
ClC(=C\c1ccccc1)/C=N/N1CCN(c2ccccn2)CC1	-69.7*	11.8%	17.3%	?	-11.0%
Cc1ccc(NC(=O)Nc2ccc([N+](=O)[O-])cc2)nc1	-70.0*	34.0%	-0.9%	1.2%	-18.4%
Cc1cccc(Nc2nc(-c3ccncc3)cs2)c1	37.2	4.6%	?	4.8%	-39.6%
CC(C(=O)Nc1ccc(O)cc1)c1cccc(C(=O)c2ccccc2)c1 (stereo unspecified)	-62.9*	?	12.6µM*	-4.8%	-49.4%
Cc1ccc(S(=O)(=O)N2CCCc3cc(NC(=O)c4cccc(Cl)c4)ccc32)cc1	-4.3	2.9%	.	-2.6%	.
CCn1cc(/C=C/C(=O)Nc2ccn(Cc3c(F)c(F)cc(F)c3F)n2)cn1	-69.9*	-9.3%	?	?	-25.9%
COc1cccc(CN(C)C(=O)c2ccc(NC(=O)CC3SC(N4CCCC4)=NC3=O)cc2)c1OC (stereo unspecified)	-12.9	1.1%	4.8%	?	134.4%
Cc1cccc(N2CCN(C(=O)c3nn(C)c4c3CSc3ccccc3-4)CC2C)c1 (stereo unspecified)	-61.6*	-6.3%	.	-6.9%	.
COc1ccc(OCCNc2cc(N3CCCCC3)ccc2[N+](=O)[O-])cc1	?	-21.1%	?	-9.0%	2.4%
CC(=O)c1cccc(NC(=O)C(OC(=O)c2ccccc2NS(=O)(=O)c2cccs2)c2ccccc2)c1 (stereo unspecified)	-74.6*	39.6%	0.9%	-7.7%	-45.5%
COc1ccc(Cl)cc1NC(=O)CN(C)C(=O)C1CC(=O)N(Cc2ccc(C)cc2)C1 (stereo unspecified)	-4.4	-7.7%	31.6µM*	-14.9%	304.2%
Cn1c(-[n+]2c(-c3ccccc3)cc(-c3ccccc3)cc2-c2ccccc2)nc2c([N+](=O)[O-])cccc21	-60.1*	-3.7%	?	-5.5%	-23.7%
Cc1cccc(-c2cc3nc(C)cc(NCCCN(C)C)n3n2)c1	90.7	9.8%	2.51µM*	-3.9%	4.9%
CCOC(=O)c1cc(CC)sc1NC(=O)C(c1ccccc1)c1ccccc1	13.7	-5.2%	-28.2%	0.6%	-16.4%
COc1ccccc1CNS(=O)(=O)c1ccc(N2CCCCS2(=O)=O)cc1	-33.5	-17.2%	.	-9.0%	.
Cc1ccc(Cl)cc1N1CCN(C(=O)c2cnn(-c3ccc(Cl)cc3)c2C2CCNCC2)CC1	-101.3*	-24.7%	.	13.0%	.
CC(C)=CC(=O)Nc1ccccc1C(N)=O	-74.1*	13.4%	11.0%	-7.8%	2.7%
COc1ccc(N(CC(=O)N2CCCCC2)S(=O)(=O)c2ccccc2)c(OC)c1	-3.7	.	-2.1%	2.9%	8.91µM*
SMILES	HCMV antiviral	FMDV inh	HCV inh	AmpC inh detg	AmpC inh no detg
Cc1nn(-c2ccccc2)c(C)c1/C=C/C(=O)OC(C)C(=O)Nc1ncc(Cl)cc1Cl (stereo unspecified)	-33.1	0.0%	?	-21.3%	44.9%
Cc1ccc(OCCCCNC(C)c2ccccc2)c(C)c1 (stereo unspecified)	12.4	-28.7%	10µM*	-11.8%	-2.0%
CC1(C)Cc2ccccc2C(/C(C#N)=N/O)=N1	11.8	13.1%	2.1%	3.6%	-20.1%
O=C(Nc1cc(F)ccc1F)c1ccc2c(c1)nnn2C1CCCC1	36.5	43.6%	.	-9.5%	.
O=c1cc(-c2cccc(O)c2)oc2ccc(O)cc12	.	36.0%	.	.	.
CC(C)(C)OC(=O)CC12CCCCC1NC(=O)O2 (stereo unspecified)	-30.2	0.1%	16.3%	-11.0%	-6.0%
Cc1ccc(/C=N/N2CCN(c3ccccn3)CC2)cc1	-27.6	23.0%	3.6%	1.9%	-3.2%
Cc1cc2nc(-c3ccc(SCc4ccc(C#N)cc4)nc3)[nH]c2cc1C	?	?	11.2µM*	?	-56.9%
Cc1ccc(NC(=O)CSc2nc3ccc(NC(=O)c4ccco4)cc3s2)c(C)c1	-23.9	-24.6%	.	1.9%	.
COc1ccc(CCCC(=O)N/N=C/c2cccc(OC)c2O)cc1C	-99.1*	-20.1%	?	?	-14.1%
O=[N+]([O-])c1ccc(NC(=S)NCCc2ccccc2)cc1	-96.5*	35.5%	?	-5.1%	-42.8%
Cc1scc(C(=O)N2CCN(c3ccc(Cl)cc3)CC2)c1C	?	-0.1%	?	1.1%	60.2%
COc1cc2c(cc1NC(=O)COC(=O)[C@@H](NC(=O)c1ccccc1)C(C)C)oc1ccccc12	9.6	-5.8%	7.08µM*	-0.4%	-23.5%
O=C(C1CCN(S(=O)(=O)N2CCOCC2)CC1)N1CCN(c2ccc(F)cc2)CC1	-73.6*	-2.3%	?	2.1%	43.5%
CSc1nc(C(C)C)ccc1CNC(=O)CC(C)c1ccccc1 (stereo unspecified)	-34.0	-11.8%	9.1%	-2.2%	-2.6%
O=C(Nc1ccccc1)Nc1n[nH]c2nnc(-c3ccccc3)c(-c3ccccc3)c12	7.6	?	14.1µM*	-6.3%	31.6µM*
COc1ccc(-c2nc(CCNC(=O)c3ccco3)cs2)cc1OC	-101.1*	-1.1%	?	?	7.3%
COC(=O)c1cc(=O)n(Cc2ccco2)c(=Nc2ccc(F)c(Cl)c2)s1	-29.2	?	?	-12.3%	-17.5%
COc1ccc(/C=C2/Sc3ccc(C(=O)NCCN4CCCCCC4)cc3NC2=O)cc1	-112.0*	-6.2%	?	-6.8%	102.1%
Cc1nnc(SCC(=O)N2CC(=O)Nc3ccccc32)n1Cc1ccccc1	62.4	6.2%	5.7%	2.7%	-14.4%
CC(=O)c1cccc(NC(=O)c2cccc3c(-c4cccc(C(N)=O)c4)coc23)c1	?	35.5µM*	.	.	.
Cc1cccc(NC(=O)c2nc[nH]c2C(=O)N2CCN(c3ccccc3)CC2)c1	?	13.6%	14.7%	.	-24.8%
CCc1cc2c(nc1CC)CCCN2C	-36.9	.	.	.	.
